# Inconclusive results are not listed. Entries that show only a call come without a potency. A number with no mark means an inactive call. Calls of active or inactive are those of the source. The call rests on the fitted dose curve; in most records, active means well fitted curve in the direction sought with a large enough effect; inconclusive means small, poorly fitted or top-dose-only effect, or another doubt; inactive means no such curve, though single readings can be large; an effect the other way counts as inactive or inconclusive.
# What was measured:
# [1] = target: Cellular tumor antigen p53 (Homo sapiens) (UniProt P04637); assay: Primary qHTS for small molecule compounds that upregulate eGFP-tagged delta133p53alpha (in N-terminal) cells. (AID 2060322); conditions: NCI-H358 eGFP-delta133p53alpha fluorescence, 24 h; activation: stronger effect = higher value; further: nearly all actives have a fitted effect of over 75% in size; further: potency means the concentration at half of the fitted maximal effect;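 on activation: cells pre-induced with doxycycline then dosed without doxycycline; series mostly up to about 56 µM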
# Outline: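 NCI-H358 cells pre-induced 24 h with 10 ng/ml doxycycline for eGFP-delta133p53alpha, plated dox-free and exposed 24 h at 37C to titrated compounds. Fixed, Hoechst-stained; gated GFP peak intensity by laser scanning cytometry, normalized to DMSO (0%) and 57.5 uM 5-azacytidine (100%).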
# [2] = target: Aldehyde dehydrogenase, mitochondrial (Homo sapiens) (UniProt P05091); assay: qHTS for Inhibitors of the Aldehyde Dehydrogenase Family (ALDH2) Primary screen (AID 2061308); further: nearly all actives have a fitted effect of over 55% in size
# [3] = target: Retinaldehyde dehydrogenase 3 (Homo sapiens) (UniProt P47895); assay: qHTS for Inhibitors of the Aldehyde Dehydrogenase Family (ALDH1A3) Primary screen (AID 2061315)
# Sequence of Cellular tumor antigen p53 (Homo sapiens) (P04637 whole entry, looked up): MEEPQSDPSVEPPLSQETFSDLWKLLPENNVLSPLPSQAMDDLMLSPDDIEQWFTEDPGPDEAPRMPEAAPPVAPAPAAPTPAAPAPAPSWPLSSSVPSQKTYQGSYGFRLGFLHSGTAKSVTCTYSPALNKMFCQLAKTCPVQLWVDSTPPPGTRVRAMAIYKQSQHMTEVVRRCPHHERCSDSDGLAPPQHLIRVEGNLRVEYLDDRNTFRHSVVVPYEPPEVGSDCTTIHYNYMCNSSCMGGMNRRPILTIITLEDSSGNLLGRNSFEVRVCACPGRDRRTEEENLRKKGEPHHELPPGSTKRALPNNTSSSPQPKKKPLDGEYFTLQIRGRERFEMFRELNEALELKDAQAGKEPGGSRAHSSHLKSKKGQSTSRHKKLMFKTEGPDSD
Compound,activation [1],Potency [2],Potency [3],Potency [1]
O=C1Nc2ccc(O)cc2O[C@H]1O[C@@H]1O[C@H](CO)[C@@H](O)[C@H](O)[C@H]1O,-16.8%,inactive,inactive,
COC1=CC(=O)O[C@@H](CCc2ccccc2)[C@@H]1O,-13%,inactive,inactive,
CC(C)=CCc1c(O)cc2oc3cc(C)cc(O)c3c2c1C,-21.4%,inactive,inactive,
N#C[C@@H]1CCCN1C(=O)CNC12CC3CC(CC(O)(C3)C1)C2,15%,inactive,inactive,
OC[C@H]1O[C@@H](OCCc2ccc(O)cc2)[C@H](O)[C@@H](O)[C@@H]1O,-13.7%,inactive,inactive,
C=C1C2=CC(O)C(C)C1(C)CC/C(C)=C/CCC1(C)OC1C2=O (stereo not given),0.763%,inactive,inactive,
COc1ccc2c(c1)C(C(=O)N(Cc1ccc(N(C)C)cc1)c1ccc(C(C)C)cc1)CCC2 (stereo not given),1%,inactive,inactive,
COc1c2ccoc2cc2oc(CO[C@@H]3O[C@H](CO)[C@@H](O)[C@H](O)[C@H]3O)cc(=O)c12,-23.2%,inactive,inactive,
COc1nc2sc(C(=O)NC3CC3)c(N)c2c(C)c1Cl,-6.33%,inactive,inactive,
Cc1cc(CO)c(O)c(C(=O)CC2CC(=O)NC(=O)C2)c1,-5.34%,inactive,inactive,
C[C@@H]1O[C@@H](O[C@H]2[C@@H]3C=CO[C@@H](O[C@@H]4O[C@H](CO)[C@@H](O)[C@H](O)[C@H]4O)[C@@H]3[C@@]3(CO)O[C@@H]23)[C@H](O)[C@H](OC(=O)/C=C/c2ccc(O)cc2)[C@H]1OC(=O)/C=C/c1ccc(O)cc1,-13%,inactive,inactive,
CC1=C(CO)CC(C(C)C2CCC3C4CC=C5CC(OC6OC(COC7OC(CO)C(O)C(O)C7O)C(O)C(O)C6O)CC(O)C5(C)C4CCC23C)OC1=O (stereo not given),3.05%,inactive,inactive,
Cc1cccc(C)c1-n1c(=O)c2cnc(Nc3ccc(N4CCN(C)CC4)cc3)nc2n2c3ccccc3nc12,,inactive,inactive,30.1 µM (active)
COc1c2c(c(C)c3c1C(=O)OC3)OC1(C)CC(O)C(C(C)(C)O)C(C)(CCC(=O)O)C1C2 (stereo not given),8.4%,inactive,inactive,
C[C@H]1[C@H](C)CC[C@]2(C(=O)OC3OC(CO)C(O)C(O)C3O)CC[C@]3(C(=O)O)C(=CCC4[C@@]5(C)CC[C@H](O[C@@H]6O[C@@H](C)[C@H](OC7OC(CO)C(O)C(O)C7O)[C@@H](O)[C@H]6O)C(C)(C)C5CC[C@]43C)[C@H]12 (stereo not given in full),-9.92%,inactive,inactive,
C[C@]12C=CC(=O)C=C1CC[C@@H]1[C@@H]2[C@@H](O)C[C@@]2(C)[C@H]1CC[C@]2(O)C(=O)COC(=O)CCC(=O)O,13%,inactive,inactive,
C=C[C@H]1[C@H](O[C@@H]2O[C@H](CO)[C@@H](O)[C@H](O)[C@H]2O)OC=C(C(=O)OC)[C@H]1CCO,-7.63%,inactive,inactive,
CCC(C)(O)C(O)C(=O)OCc1ccc(O[C@@H]2O[C@H](CO)[C@@H](O)[C@H](O)[C@H]2O)cc1 (stereo not given in full),-6.87%,inactive,inactive,
Cc1cc(C)c(NC(=O)N(Cc2ccc3c(c2)Cc2ccccc2-3)C2CCCCCC2)c(C)c1,15.3%,inactive,inactive,
CC(C)=CCc1ccc(Oc2c(O)cc(C)cc2CO)c(C(=O)O)c1O,3.82%,inactive,inactive,
CCC(C)/C=C(C)/C=C/C1=CC2=C(Cl)C(=O)C(C)(O)C(=O)C2(O)C(OC)O1 (stereo not given),28.2%,inactive,inactive,
CCC1=C(C)C(=O)C(C)CC12C(=O)CCC2C(=O)O (stereo not given),-11.5%,inactive,inactive,
CC12CCC3c4ccc(OC5OC(C(=O)O)C(O)C(O)C5O)cc4CCC3C1CCC2O (stereo not given),11.7%,inactive,inactive,
COc1ccc(/C=C/C(=O)O[C@@H]2[C@@H](O)[C@@H](O)[C@H](O[C@H]3[C@@H]4C=CO[C@@H](O[C@@H]5O[C@H](CO)[C@@H](O)[C@H](O)[C@H]5O)[C@@H]4[C@@]4(CO)O[C@@H]34)O[C@H]2C)cc1,-16%,inactive,inactive,
C=C1CCC2C(C)(C(=O)O)CCCC2(C)C1CCC1=CCOC1=O (stereo not given),31.2%,inactive,inactive,
